Results reported in the antibiotic and cytotoxicity screens of Wong et al. (2023).
The campaign covered roughly 39,000 compounds. About 1,500 (3.8%) were called active. The list comes from a sample in which actives are over-represented; it also holds similar structures and randomly drawn compounds.

Test system: HSkMC (human skeletal muscle cells)
Experiment: cytotoxicity call (relative viability < 0.9)
Conditions: 10 µM

| SMILES | cytotoxicity call |
| --- | --- |
| CN(C)CCc1cc(Br)c(OCCCNC(=O)/C=C/c2cc(Br)c(OCCN3CCCC3)c(Br)c2)c(Br)c1 | active |
| C[C@@H]1CCCCO[C@H](CN(C)Cc2ccc(C(F)(F)F)cc2)[C@H](C)CN([C@@H](C)CO)C(=O)c2cc(NC(=O)NC3CCCCC3)ccc2O1 | active |
| C[C@@H]1CN([C@@H](C)CO)C(=O)c2cc(NS(=O)(=O)c3cccs3)ccc2O[C@@H](C)CCCCO[C@@H]1CN(C)Cc1ccccc1 | inactive |
| Cc1noc(C)c1S(=O)(=O)Nc1ccc2c(c1)C(=O)N([C@@H](C)CO)C[C@@H](C)[C@H](CN(C)Cc1ccc(C(F)(F)F)cc1)OCCCC[C@H](C)O2 | inactive |
| C[C@@H]1CN([C@@H](C)CO)C(=O)c2cc(NS(=O)(=O)c3cccs3)ccc2O[C@@H]1CN(C)Cc1ccncc1 | inactive |
| O=C1CNC(=O)N1C1CCNCC1 | inactive |
| CC=Cc1ccc2n(c1=O)C[C@H]1[C@H](CO)[C@@H](C(=O)NCCc3cn(C)cn3)N(C(=O)C3CC3)[C@@H]21 | inactive |
| C[C@@H]1CN([C@@H](C)CO)C(=O)c2cc(NC(=O)CCC(F)(F)F)ccc2O[C@@H](C)CCCCO[C@H]1CN(C)C(=O)Nc1ccccc1 | inactive |
| O=C(C[C@@H]1C[C@@H]2c3cc(NC(=O)Nc4ccccc4F)ccc3O[C@@H]2[C@@H](CO)O1)NCc1ccc(Oc2ccccc2)cc1 | inactive |
| C[C@H]1CCCCO[C@@H](CN(C)CC2CCCCC2)[C@@H](C)CN([C@@H](C)CO)C(=O)c2cc(NC(=O)Nc3ccc(C(F)(F)F)cc3)ccc2O1 | active |
| C[C@@H]1CN([C@@H](C)CO)C(=O)Cc2cc(NS(=O)(=O)c3ccc(Cl)cc3)ccc2O[C@H]1CN(C)Cc1ccc(Cl)c(Cl)c1 | active |
| COc1cccc(NC(=O)N2C[C@@H](O)COC[C@H]3O[C@H](CC(=O)NCCCN4CCOCC4)CC[C@@H]32)c1 | inactive |
| O=C(NCc1ccccc1)[C@@]1(CCS(=O)(=O)c2ccccc2)COC(c2ccc(OCCCO)cc2)=N1 | inactive |
| COc1ccc(NC(=O)Nc2ccc3c(c2)C(=O)N([C@H](C)CO)C[C@@H](C)[C@@H](CN(C)Cc2ccc(C(F)(F)F)cc2)OCCCC[C@@H](C)O3)cc1 | active |
| COc1ccc2c3c(n(c2c1)C)[C@@H](CO)N(C[C@]13CN(C1)S(=O)(=O)c1cn(cn1)C)C(=O)Nc1ccc(cc1)F | inactive |
| C[C@H]1CN([C@@H](C)CO)C(=O)Cc2cc(NC(=O)Cc3cn(C)c4ccccc34)ccc2O[C@H]1CN(C)Cc1ccc(C(=O)Nc2ccccc2N)cc1 | inactive |
| C[C@@H]1CN([C@@H](C)CO)C(=O)c2cc(NC(=O)Cc3ccccc3)ccc2O[C@H]1CN(C)Cc1ccc(Oc2ccccc2)cc1 | inactive |
| COc1ccc(NC(=O)N(C)C[C@@H]2Oc3ccc(NC(=O)CCCCCC(=O)Nc4ccccc4N)cc3C(=O)N([C@@H](C)CO)C[C@@H]2C)cc1 | inactive |
| O=C(c1cnc2ccccc2c1)C1CC1 | inactive |
| Cc1ccc(S(=O)(=O)N(C)C[C@@H]2Oc3ccc(NC(=O)Nc4ccc(C(F)(F)F)cc4)cc3CC(=O)N([C@@H](C)CO)C[C@H]2C)cc1 | active |
| C[C@@H]1CCCCO[C@@H](CN(C)Cc2ccc3c(c2)OCO3)[C@H](C)CN([C@@H](C)CO)C(=O)c2cc(NC(=O)Nc3cccc4ccccc34)ccc2O1 | inactive |
| O=C(C[C@@H]1CC[C@H]2[C@@H](COC[C@@H](O)CN2S(=O)(=O)c2ccc(Oc3ccccc3)cc2)O1)NCCN1CCCCC1 | inactive |

| SMILES | cytotoxicity call |
| --- | --- |
| COc1cc(/C=C/C(=O)NCCCNC(=O)/C=C/c2cc(OC)c(OC)c(OC)c2)cc(OC)c1OC | inactive |
| C[C@@H]1CN([C@H](C)CO)C(=O)Cc2cc(NC(=O)CCN3CCOCC3)ccc2O[C@H]1CN(C)S(=O)(=O)c1ccc(Cl)cc1 | inactive |
| C[C@@H]1CCCCO[C@H](CN(C)C(=O)Nc2cccc3ccccc23)[C@H](C)CN([C@H](C)CO)C(=O)c2cc(NC(=O)C3CCCCC3)ccc2O1 | inactive |
| O=C(C[C@H]1CC[C@@H]2[C@H](COC[C@@H](O)CN2S(=O)(=O)c2cccc(Cl)c2)O1)N1CCOCC1 | inactive |
| Cc1ccc(S(=O)(=O)N[C@@H]2CC[C@@H](CC(=O)N3CCC(Cc4ccccc4)CC3)O[C@H]2CO)cc1 | inactive |
| COc1ccccc1C(=O)Nc1ccc2c(c1)C(=O)N(C)[C@@H]1CC[C@@H](CC(=O)NCc3ccc(Cl)c(Cl)c3)O[C@@H]1CO2 | inactive |
| C[C@@H]1CN([C@@H](C)CO)S(=O)(=O)c2ccc(C#CCN(C)C)cc2O[C@@H]1CN(C)Cc1ccncc1 | inactive |
| Cc1noc(C)c1S(=O)(=O)N(C)C[C@H]1Oc2ccc(NC(=O)Cc3ccccc3)cc2CC(=O)N([C@@H](C)CO)C[C@H]1C | inactive |
| C[C@H](CO)N1C[C@H](C)[C@@H](CN(C)S(=O)(=O)c2ccc(F)cc2)Oc2ccc(NC(=O)C3CC3)cc2CC1=O | inactive |
| C[C@@H]1CCCCO[C@@H](CN(C)Cc2ccncc2)[C@@H](C)CN([C@H](C)CO)C(=O)c2cc(NC(=O)Nc3ccc(C(F)(F)F)cc3)ccc2O1 | inactive |
| Cc1noc(C)c1S(=O)(=O)N(C)C[C@@H]1Oc2c(NC(=O)c3cnccn3)cccc2C(=O)N([C@H](C)CO)C[C@@H]1C | inactive |
| C[C@@H]1CCCCO[C@@H](CN(C)C(=O)Nc2cccc3ccccc23)[C@@H](C)CN([C@H](C)CO)C(=O)c2cc(NS(=O)(=O)c3ccc(F)cc3)ccc2O1 | inactive |
| C[C@@H]1CCCCO[C@H](CN(C)C(=O)Nc2ccc(C(F)(F)F)cc2)[C@H](C)CN([C@@H](C)CO)C(=O)c2cc(NS(=O)(=O)c3ccc(Cl)cc3)ccc2O1 | inactive |
| Cc1ccc(S(=O)(=O)N(C)C[C@@H]2Oc3ccc(NC(=O)c4ccncc4)cc3C(=O)N([C@H](C)CO)C[C@H]2C)cc1 | inactive |
| COc1ccc([Si](C)(C)[C@H]2[C@H](CCO)O[C@@]3(C(=O)N(Cc4ccccc4)c4ccc(N5C(=O)c6cccc7cccc5c67)cc43)[C@@H]2C)cc1 | inactive |
| C[C@@H]1CCCCO[C@@H](CN(C)Cc2ccccc2)[C@@H](C)CN([C@@H](C)CO)C(=O)c2cc(NC(=O)Nc3ccc(C(F)(F)F)cc3)ccc2O1 | active |
| COc1ccc(CN(C)C[C@@H]2OCCCC[C@H](C)Oc3ccc(NC(=O)Nc4cccc5ccccc45)cc3C(=O)N([C@H](C)CO)C[C@H]2C)cc1 | active |
| C[C@H](CO)N1C[C@H](C)[C@@H](CN(C)Cc2ccc(-c3ccccc3)cc2)Oc2ccc(NC(=O)Nc3ccccc3)cc2C1=O | inactive |
| CN(c1ncccc1CNc1nc(Nc2ccc3c(c2)CC(=O)N3)ncc1C(F)(F)F)S(C)(=O)=O | active |
| COc1ccc(NC(=O)N(C)C[C@@H]2Oc3ccc(NC(=O)Cn4cnnn4)cc3CC(=O)N([C@H](C)CO)C[C@H]2C)cc1 | inactive |
| C[C@@H]1CN([C@H](C)CO)C(=O)c2cc(NC(=O)NC3CCCCC3)ccc2O[C@@H](C)CCCCO[C@@H]1CN(C)Cc1ccc2c(c1)OCO2 | inactive |
| C[C@@H]1CN([C@H](C)CO)C(=O)c2cc(NC(=O)Cc3ccccc3)ccc2O[C@H]1CN(C)Cc1ccc(Oc2ccccc2)cc1 | inactive |

| SMILES | cytotoxicity call |
| --- | --- |
| Cn1c(=O)c2c(ncn2C[C@@H](O)CO)n(C)c1=O | inactive |
| CC[C@@H](CO)NC(=O)c1ccc(N)cc1 | inactive |
| Cc1ccc(S(=O)(=O)Nc2ccc3c(c2)C(=O)N([C@H](C)CO)C[C@H](C)[C@@H](CN(C)S(=O)(=O)c2ccc(F)cc2)OCCCC[C@H](C)O3)cc1 | active |
| COc1ccc(S(=O)(=O)N2C[C@H](O)COC[C@H]3O[C@H](CC(=O)NCCCN4CCOCC4)CC[C@@H]32)cc1 | inactive |
| COc1ccc([Si](C)(C)[C@H]2[C@H](CCO)O[C@@]3(C(=O)N(Cc4ccc(N5C(=O)c6cccc7cccc5c67)cc4)c4ccccc43)[C@@H]2C)cc1 | inactive |
| Cc1noc(C)c1S(=O)(=O)N(C)C[C@H]1Oc2ccc(NC(=O)Cn3cnnn3)cc2CC(=O)N([C@@H](C)CO)C[C@@H]1C | inactive |
| C[C@H]1CN([C@@H](C)CO)C(=O)c2cccc(NC(=O)c3ccc(-c4nccs4)cc3)c2O[C@@H]1CN(C)Cc1ccc(Cl)c(Cl)c1 | active |
| CC1CCC2(C)C(C=O)=CCCC2C1(C)CC1OC(O)C(=O)C12CO2 (stereo not given) | inactive |
| O=C(CNc1ccc2c(c1)oc1ccccc12)c1ccc(F)cc1 | inactive |
| COc1ccc(S(=O)(=O)Nc2ccccc2CN(C)C/C=C/c2ccc(Cl)cc2)cc1.O=P(=O)OO | inactive |
| CN1CCN(c2nc3c(c(=O)[nH]c(=O)n3C)n2CC(=O)c2ccc(Cl)cc2)CC1 | inactive |
| C[C@H](CO)N1C[C@H](C)[C@@H](CN(C)Cc2ccc(C(F)(F)F)cc2)Oc2ccc(NC(=O)Nc3cccc4ccccc34)cc2CC1=O | inactive |
| C=CCC[C@@H](Cc1ccc(F)cc1)C(=O)OC[C@@H](Cc1ccccc1)NC(=O)[C@H](CC=C)CC(=O)N(CCO)Cc1ccccc1 | inactive |
| COc1cccc(NC(=O)N(C)C[C@H]2Oc3cc(C#Cc4ccncc4)ccc3S(=O)(=O)N([C@H](C)CO)C[C@@H]2C)c1 | inactive |
| COc1ccc(NC(=O)Nc2ccc3c(c2)C(=O)N([C@@H](C)CO)C[C@H](C)[C@@H](CN(C)C(=O)c2ccccc2)OCCCC[C@H](C)O3)cc1 | inactive |
| Cc1cc(C(=O)Nc2ccc3c(c2)C(=O)N(C)[C@@H]2CC[C@H](CC(=O)NCC(F)(F)F)O[C@@H]2CO3)no1 | inactive |
| C=C(CO)C(=O)O[C@H]1C[C@@]2(C)OC(=O)/C(=C/C)[C@]2(O)CC[C@@]2(C)CC(=O)[C@]1(C(=C)C(=O)OC)O2 | inactive |
| Cc1noc(C)c1S(=O)(=O)Nc1ccc2c(c1)C(=O)N([C@H](C)CO)C[C@@H](C)[C@@H](CN(C)CC1CCCCC1)OCCCC[C@@H](C)O2 | inactive |
| Cc1noc(C)c1S(=O)(=O)N(C)C[C@H]1OCCCC[C@H](C)Oc2ccc(NS(=O)(=O)c3cn(C)cn3)cc2C(=O)N([C@H](C)CO)C[C@@H]1C | inactive |
| O=C(C[C@@H]1CC=CCC[C@@H](Cc2ccc(F)cc2)C(=O)OC[C@@H](Cc2c[nH]c3ccccc23)NC1=O)N[C@H](CO)Cc1ccccc1 | active |
| O=C(C[C@@H]1CC=CC[C@H](NC(=O)OCC2c3ccccc3-c3ccccc32)C(=O)O[C@H](c2ccccc2)CNC1=O)N[C@H](CO)Cc1ccccc1 | active |
